Source: PubChem BioAssay
Pol kappa inh – inhibitors of human DNA polymerase kappa. AID 588579. Potency, µM (top dose mostly 107 µM), actives largely listed as inhibitors. Q9UBT6. purified Pol kappa, fluorescent DNA synthesis assay, 10 min. actives 0.53% (n = 400,000)
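Here, compound and 10 nM enzyme are combined for 15 min at room temperature; adding 50 nM substrate (final) starts DNA synthesis, tracked by fluorescence at 0 and 10 min against buffer-only wells.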
POLI inh – blocks human DNA polymerase iota activity; Q9UNA4; Pol iota fluorescent replication assay, 10 min; Potency, µM (highest dose often 115 µM), hits mostly inhibitors; actives 1% (n = 390,000); AID 588590
Target sequence (Q9UNA4 whole entry, looked up): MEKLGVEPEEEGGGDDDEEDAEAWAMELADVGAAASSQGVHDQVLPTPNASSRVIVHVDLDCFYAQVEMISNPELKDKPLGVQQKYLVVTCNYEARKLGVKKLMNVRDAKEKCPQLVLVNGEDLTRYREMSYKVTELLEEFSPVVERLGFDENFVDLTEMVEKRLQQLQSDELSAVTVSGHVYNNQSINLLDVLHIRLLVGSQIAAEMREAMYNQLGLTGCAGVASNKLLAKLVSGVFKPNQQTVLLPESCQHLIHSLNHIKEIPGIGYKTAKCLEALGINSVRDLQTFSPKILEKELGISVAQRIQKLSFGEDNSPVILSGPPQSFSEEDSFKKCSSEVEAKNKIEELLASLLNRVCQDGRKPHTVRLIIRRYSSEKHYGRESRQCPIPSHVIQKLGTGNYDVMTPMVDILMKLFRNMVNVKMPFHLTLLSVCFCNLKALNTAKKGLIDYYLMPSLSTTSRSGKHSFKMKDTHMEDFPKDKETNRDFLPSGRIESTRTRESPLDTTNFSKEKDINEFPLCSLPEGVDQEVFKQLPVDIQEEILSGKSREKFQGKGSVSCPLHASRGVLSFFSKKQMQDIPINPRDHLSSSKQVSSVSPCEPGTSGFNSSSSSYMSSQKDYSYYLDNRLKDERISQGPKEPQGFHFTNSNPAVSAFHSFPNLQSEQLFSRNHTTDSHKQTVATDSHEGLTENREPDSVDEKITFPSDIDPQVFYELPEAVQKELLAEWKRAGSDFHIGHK
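Pol iota at 10 nM preincubated 15 min with compounds at room temperature; reaction started with fluorescent substrate, 50 nM final. Fluorescence read kinetically at 0 and 10 min; buffer-only wells as negative control.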
POLB inh – DNA polymerase beta (human) inhibition; P06746; Pol beta primer extension/strand displacement, fluorescence kinetic; Potency, µM (doses to about 114 µM), actives largely listed as inhibitors; actives 1.3% (n = 340,000)
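Preincubation: enzyme (10 nM) with compound, 15 min, RT. Reaction: substrate added to 50 nM final. Reads: 0 and 10 min. Analysis: normalized, Hill fit.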
WRN helicase inh – blocks human WRN helicase | actives 0.46% (n = 360,000) | AID 651768 | WRN helicase unwinding, fluorescent forked duplex, kinetic | Potency, µM (titrated, usually from 114 µM), usual class: inhibitors | Q14191; also: nearly all actives have a fitted effect of over 55% in size
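Fluorescence dequenching readout, ex 525 nm/em 598 nm, kinetic mode: forked duplex DNA (100 nM final) with adjacent fluorophore and quencher unwound by WRN (20 nM final) with 2 mM ATP. Compound preincubation 15 min, room temperature.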
Pol eta inh – DNA polymerase eta (human) inhibition; Q9Y253; recombinant Pol eta, fluorescent DNA replication assay; Potency, µM (doses to about 114 µM), actives largely listed as inhibitors; actives 1.2% (n = 390,000); AID 588591
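Pol eta (10 nM) was preincubated with compounds for 15 min at room temperature, after which fluorescent replication substrate (50 nM final) was added to start the reaction. Fluorescence was read kinetically at 0 and 10 min.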
Large screens that a line does not name were inactive. Compounds with a hit are over-represented: about 2.3% of the library has one in this group of screens. Calls follow the shape of the dose curve; as a rule, active = well fitted curve in the direction sought with a large enough effect; inconclusive = small, poorly fitted or top-dose-only effect, or another doubt; inactive = no such curve, though single readings can be large; an effect the other way counts as inactive or inconclusive.

Cc1ccc(-c2nnc3ccc(SCC(=O)NCc4ccco4)nn23)cc1	POLB inh inconclusive
Cc1ccc(/C(N)=N/OC(=O)Cc2cccs2)cc1	none
Cc1c(C(=O)Nc2cccc(C#N)c2)sc2nc3n(c(=O)c12)CCCCC3	none (no result: WRN helicase inh)
CCCSS/C(CCO)=C(/C)N(C=O)Cc1cnc(C)nc1N	none (no result: POLI inh, POLB inh, WRN helicase inh, Pol eta inh)
CC1(C)C(=O)Nc2ccccc2N1C(=O)COc1ccc(S(=O)(=O)N2CCOCC2)cc1Cl	POLI inh inconclusive, POLB inh 25.1µM, Pol eta inh inconclusive
COc1ccc(Cn2c(C(=O)O)c(CNCCc3cccs3)c3ccc(C)cc32)cc1	none (no result: WRN helicase inh)
CC(=O)Nc1ccn(C2OC(C(COC(C)=O)NC(=O)C(C)NC(=O)OC(C)(C)C)C(OC(C)=O)C2OC(C)=O)c(=O)n1 (stereo unspecified)	none (no result: POLB inh, WRN helicase inh, Pol eta inh)
O=C(Cc1ccc(OCCCc2ccccc2)cc1)NO	none (no result: POLB inh, WRN helicase inh, Pol eta inh)
O=C(NC1CCSC1=O)c1cccc(C(=O)NC2CCSC2=O)c1 (stereo unspecified)	POLI inh inconclusive, POLB inh 50µM, Pol eta inh inconclusive
COc1ccc(Cc2nn3c(Cn4nnc5ccccc54)nnc3s2)cc1	POLI inh inconclusive, POLB inh 35µM, Pol eta inh inconclusive
O=C(NO)c1ccccc1O	none
O=C(C[n+]1ccccc1)c1ccc(I)cc1	none (no result: POLB inh, WRN helicase inh, Pol eta inh)
O=c1cc(C(O)C[N+](=O)[O-])occ1OCc1ccccc1 (stereo unspecified)	Pol kappa inh inconclusive, POLI inh 25.1µM (no result: POLB inh)
CN1CCCc2ccccc21	none (no result: POLB inh, WRN helicase inh, Pol eta inh)
CC(/C=C1\SC(=S)N(CC(=O)O)C1=O)=C\c1ccccc1	POLI inh inconclusive, Pol eta inh inconclusive
O=C(Nc1ccc2nc(SCC(=O)N3CCCC3)sc2c1)c1ccccc1F	none (no result: WRN helicase inh)
CN1CCc2c(c3cnc4cc(Cl)ccc4c3n2C)C1	none (no result: POLB inh, WRN helicase inh, Pol eta inh)
COc1ccc(C(=O)Nc2nc(-c3nnn(-c4ccc(C(C)C)cc4)c3C)ns2)cc1	none (no result: WRN helicase inh)
Cc1ccc(NC(=O)C(C)OC(=O)c2ccc(Cl)nc2)cc1S(=O)(=O)N1CCOCC1 (stereo unspecified)	POLI inh inconclusive, Pol eta inh 20µM (no result: POLB inh)
CCc1cccc(NC(=O)Cn2nc(C)c3sc4ccccc4c3c2=O)c1	POLI inh 89.1µM, POLB inh 22.4µM (no result: WRN helicase inh)
C[C@@H]1NC(=O)[C@H](CC(N)=O)NC(=O)c2cc([N+](=O)[O-])cc(I)c2OCC[C@@H](C(=O)NC(CC(=O)O)C(N)=O)NC1=O (stereo partly specified)	Pol kappa inh 79.4µM, POLI inh inconclusive, Pol eta inh 20µM
O=C1/C(=C/c2ccccc2)SC(=S)N1C1CCS(=O)(=O)C1 (stereo unspecified)	none
CC1C/C(=C\c2cccnc2)C(=O)/C(=C/c2cccnc2)C1 (stereo unspecified)	POLI inh 15.8µM, Pol eta inh 20µM
CCNc1nc(NCC)n2c(SCC(=O)Nc3ccc(C)c(C)c3)nnc2n1	POLI inh inconclusive (no result: POLB inh)
CC(C)(C)[C@H]1CCC(=O)N(CCSc2ccc(Br)cc2)CC1	POLI inh inconclusive (no result: POLB inh, WRN helicase inh, Pol eta inh)
O=C(Nc1ccc(N2CCOCC2)c(S(=O)(=O)Nc2ccc(Cl)cc2)c1)c1ccc(=O)[nH]n1	Pol kappa inh inconclusive, POLI inh 10µM, Pol eta inh 20µM (no result: POLB inh)
CCN(C(=O)COC(=O)c1ccc([N+](=O)[O-])o1)C1CCCCC1	Pol kappa inh inconclusive, POLI inh inconclusive, Pol eta inh 89µM (no result: POLB inh)
CCN(CC)c1ccc(C(=C2C=CC(=[N+](CC)Cc3cccc(S(=O)(=O)[O-])c3)C=C2)c2ccc(N(CC)Cc3cccc(S(=O)(=O)O)c3)cc2)cc1	Pol kappa inh 4.2µM (no result: POLI inh, POLB inh, WRN helicase inh, Pol eta inh)
O=C(Cc1cccs1)Nc1ccc(F)cc1F	Pol eta inh 79µM
Cc1cc(/C(N)=N/OC(=O)c2cccc(Cl)c2)no1	POLB inh 89µM, WRN helicase inh inconclusive
CC1(C)C(=O)Nc2ccccc2N1C(=O)COc1ccccc1C#N	Pol kappa inh inconclusive, POLI inh 35.5µM, Pol eta inh inconclusive (no result: POLB inh)
OCCN(CCO)c1ccc(/C=C/c2ccnc3ccccc23)cc1	none (no result: POLB inh, WRN helicase inh, Pol eta inh)
COc1ccc2ccc3c(c2c1)N=CC1(O3)N(C)c2ccccc2C1(C)C (stereo unspecified)	POLI inh 5µM, POLB inh inconclusive, WRN helicase inh 79µM
O=S(=O)(NCC(c1ccco1)S(=O)(=O)c1ccccc1)c1cc(F)ccc1F (stereo unspecified)	none (no result: WRN helicase inh)
O=C(c1ccc2nc(-c3ccco3)c(-c3ccco3)nc2c1)N1CCN(c2ccccc2)CC1	POLI inh inconclusive, POLB inh 11µM
COc1cc(/C=C(\C#N)C(=O)Nc2cccc(C(=O)O)c2)ccc1OCc1ccc(F)cc1	POLI inh inconclusive, POLB inh 44.7µM, Pol eta inh 50.1µM
O=S(=O)(c1ccc(F)cc1)N1CCN(c2nc(-c3ccccc3)nc3ccccc23)CC1	none (no result: POLB inh, WRN helicase inh, Pol eta inh)
CCc1c(C)sc2nc3c(C(=O)N4CCOCC4)cc(C(=O)c4ccccc4O)cn3c(=O)c12	none
Cc1[nH]c(=O)nc(SCc2cccc(Cl)c2)c1C#N	POLB inh 71µM, WRN helicase inh inconclusive
N=C1/C(=C\c2ccc(-c3cccc(Cl)c3)o2)C(=O)N=C2SC=C(c3ccccc3)N12	Pol kappa inh inconclusive, POLI inh inconclusive, POLB inh 10µM, WRN helicase inh inconclusive, Pol eta inh 79.4µM
COC1=CC(=O)C=C(OC)C1=O	POLI inh inconclusive, WRN helicase inh 45µM (no result: POLB inh)
COc1ccc2[nH]c3nc(SCC(=O)Nc4ccc5c(c4)OCO5)nnc3c2c1	POLI inh inconclusive, POLB inh 22.4µM, Pol eta inh inconclusive
CCOc1ccc(NC(=O)NNC(=O)c2cc3ccccc3cc2O)cc1	POLI inh 79.4µM, POLB inh inconclusive
CCOc1ccccc1CN1CCc2nc(Nc3ccc4c(c3)OCCO4)ncc2C1	none (no result: WRN helicase inh)
CC1(C)SC2C(NC(=O)C(C(=O)O)c3ccccc3)C(=O)N2C1C(=O)O (stereo unspecified)	none (no result: POLI inh, POLB inh, WRN helicase inh, Pol eta inh)
O=C(NCc1ccccn1)c1ccc(Cn2c(=S)[nH]c3ccccc3c2=O)cc1	POLI inh 50µM, POLB inh inconclusive
CCOc1ccc2nc3cc(N)ccc3c(N)c2c1	Pol kappa inh 22.4µM (no result: POLI inh, POLB inh, WRN helicase inh, Pol eta inh)
CCn1c(SCC(=O)N/N=C/C=C\c2ccco2)nc2ccccc21	POLI inh inconclusive, POLB inh 18µM, Pol eta inh inconclusive
Cc1ncc(CO)c2c1Oc1nc(-c3ccccc3)nc(SCC(=O)N(C)c3ccccc3)c1C2	POLB inh 56.2µM (no result: Pol kappa inh, POLI inh, WRN helicase inh, Pol eta inh)
CCCOc1ccc(-c2nn(-c3ccccc3)cc2/C=C2\SC(N)=NC2=O)cc1	none
